Shown are actives, neighbours in structure and some others; about 3.3% of the full set was active somewhere.
CTSL1 counter: cathepsin L1 inhibition, PFM18AAP counter-screen; recombinant F. hepatica cathepsin L1, Z-Leu-Arg-MCA fluorescence; 0.49% of 300,000 active; AID 1906; inhibition, % at 5.96 µM;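 active = inhibition above the mean of all tested compounds plus 3 SD, set per screening campaign, cut at about 17% in these data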;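 note: 0% = plate median of test compound wells and 100% = 1 µM Z-Phe-Ala-diazomethylketone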
Rpn11 block: inhibitors of human proteasome Rpn11; AID 588493; human 26S proteasome, Ub4-pepOG fluorescence polarization; 20S core pre-blocked with epoxomicin; O00487; inhibition, % at 20 µM; 0.59% of 360,000 active;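 active = inhibition at 20 µM, scaled to each plate's controls, above about 33%, limit read from the data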
PHOSPHO1 inh: PHOSPHO1 (human) inhibition; Q8TCT1; recombinant PHOSPHO1, absorbance phosphatase assay; inhibition, % at 13.3 µM; 1.1% of 290,000 active; AID 1565; in the data active = inhibition above about 60%
HNF4A DNA FP: change in binding of human HNF4 alpha to DNA | activity change, % at 10 µM | AID 1224865 | 0.3% of 360,000 active | HNF4a-FITC DNA binding, fluorescence polarization, 1 h | P41235; in the data active = activity change above about 30%, passing the limit was not always enough
NRP1-CendR mod: alters CendR peptide binding to human NRP-1 | FAM-RPARPAR peptide binding to NRP-1, fluorescence polarization | inhibition, % at 25 µM | 0.85% of 360,000 active | O14786;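 active = inhibition or corrected inhibition above about 18%, plus a signal ratio from 0.5 to 1.5, limit read from the data, passing the limit was not always enough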
TPT1 inh: C. albicans TPT1 enzyme inhibition. recombinant caTPT1, FP RNA substrate dephosphorylation. inhibition, % at 5 µM. 0.81% of 300,000 active. AID 1962;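 active = inhibition above the mean of all tested compounds plus 3 SD, set per screening campaign, cut at about 24% in these data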;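 note: plate controls were DMSO alone for no effect and ferristatin control at 100 nM for full effect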
Rpn11 confirm: Rpn11 inhibition confirmation, single concentration; 29% of 1,900 active; inhibition, % at 20 µM; shares compounds with Rpn11 block; purified human 26S proteasome, Ub4-pepOG fluorescence polarization; proteasome pretreated with epoxomicin; AID 602318
MMP-2 inh: blocks human MMP-2, flagging nonselective RPN11 hits | 4% of 1,900 active | inhibition, % at 20 µM | recombinant MMP-2, FRET peptide cleavage fluorescence | shares compounds with Rpn11 block;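 note: human MMP-2 activated beforehand with APMA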
Thrombin FP: thrombin (bovine) inhibition counter-screen; shares compounds with Rpn11 block; bovine thrombin cleavage of Ub4-pepOG, fluorescence polarization; inhibition, % at 20 µM; 13% of 1,900 active;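 active = mean inhibition at least 40% at 20 µM, or signal 3 deviations below plate average, so some actives read negative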;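 note: plate controls were thrombin with DMSO for no effect and buffer wells lacking thrombin for full effect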
Target sequence (P00735 whole entry, looked up): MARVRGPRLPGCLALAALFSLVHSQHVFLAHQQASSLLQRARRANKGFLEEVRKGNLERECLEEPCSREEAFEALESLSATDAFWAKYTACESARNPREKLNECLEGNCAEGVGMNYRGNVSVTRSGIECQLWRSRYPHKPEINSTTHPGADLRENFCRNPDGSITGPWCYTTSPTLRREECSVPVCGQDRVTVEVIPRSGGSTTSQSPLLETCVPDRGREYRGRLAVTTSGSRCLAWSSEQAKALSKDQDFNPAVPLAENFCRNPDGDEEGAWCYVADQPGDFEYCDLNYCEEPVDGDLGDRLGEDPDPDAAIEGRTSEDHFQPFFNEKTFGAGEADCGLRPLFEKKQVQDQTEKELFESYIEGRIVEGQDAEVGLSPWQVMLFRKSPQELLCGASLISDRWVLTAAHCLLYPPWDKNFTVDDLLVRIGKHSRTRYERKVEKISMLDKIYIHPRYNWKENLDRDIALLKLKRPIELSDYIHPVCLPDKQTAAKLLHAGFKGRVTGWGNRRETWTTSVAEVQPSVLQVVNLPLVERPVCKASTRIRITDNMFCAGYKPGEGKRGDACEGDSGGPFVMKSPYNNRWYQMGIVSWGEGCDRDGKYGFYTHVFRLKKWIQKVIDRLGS
* = called active by the depositor; . = no result given; + = active, no number. Cut-off read from the data, not from the text of the source, unless noted: active = inhibition above about 40%; inactive = the rest.

SMILES	CTSL1 counter	Rpn11 block	PHOSPHO1 inh	HNF4A DNA FP	NRP1-CendR mod	TPT1 inh	Rpn11 confirm	MMP-2 inh	Thrombin FP
CCOc1cc(/C=C2/C(=N)N3C(=NC2=O)SN=C3S(=O)(=O)CC)ccc1OC(=O)c1ccco1	2.4	56.1*	32.9	26.5	-191.6	6.5	16.0	-4.5	4.0
C=CCn1c2ccccc2c2nnc(SCC(N)=O)nc21	2.0	45.2*	32.6	4.0	0.7	0.2	-4.3	-29.6	-1.1
COc1ccc([N+](=O)[O-])cc1NC(=O)CSCc1ccccc1C	0.8	-0.3	-8.8	0.2	0.5	-1.7	.	.	.
Clc1ccc(N2O[C@H]3C=C[C@@H]2C3)nc1	.	-102.5	.	-61.6	22.2	.	.	.	.
CN1C2CCC1/C(=C\c1ccc(F)cc1)C(=O)/C2=C/c1ccc(F)cc1	1.1	1.7	-10.7	-0.5	4.3	0.2	.	.	.
Cc1nnc(SCC(=O)NC2CCCCCC2)n1C	4.0	2.6	.	0.8	10.3	0.7	.	.	.
Cc1ccc(S(=O)(=O)N2[C@H](C(C)C)[C@H]3[C@H]4C(=O)N(c5ccccc5)C(=O)[C@H]4CC(=O)[C@H]3[C@@H]2c2ccccc2)cc1	.	7.5	.	-3.7	4.0	.	.	.	.
Cc1ccc(CNc2oc(-c3ccco3)nc2S(=O)(=O)c2ccccc2)cc1	-4.2	79.7*	-16.5	3.4	-2.0	1.4	7.1	20.3	0.4
CC(C)CN(CCNC(=O)CN1C(=O)COc2ccc(S(=O)(=O)N3CCOCC3)cc21)CC(C)C	2.0	-0.7	58.3	-1.2	0.3	-3.4	.	.	.
O=C(CCCn1c(=S)[nH]c2ccccc2c1=O)N1CCN(c2cccc(Cl)c2)CC1	3.9	96.2*	37.3	-2.6	-1.3	-0.6	64.3*	64.7*	4.4
Nc1nc(SCC(=O)NCC2CCCO2)n[nH]1 (centres undefined)	-0.2	-4.1	1.3	-0.2	-2.2	-0.1	.	.	.
CCC1(c2ccc(F)cc2)NC(=O)N(CC(=O)Nc2ccc(-c3nc4ccc(C)cc4s3)cc2)C1=O (centres undefined)	-1.9	47.2*	-5.1	4.3	-8.5	0.0	38.4	7.9	11.3
CCOC(=O)C1(Cc2ccc(Cl)cc2)CCN(Cc2ccon2)CC1	-1.1	0.9	26.2	-1.1	5.6	-2.1	.	.	.
CC(=O)C1=C(C)NC(SCC(=O)c2ccc(Cl)c(Cl)c2)=C(C#N)C1c1ccco1 (centres undefined)	4.0	41.2*	75.6*	16.4	-20.5	19.9	22.3	44.6*	15.3
COc1ccc(CC(=O)NNS(=O)(=O)c2cccc([N+](=O)[O-])c2)cc1OC	-0.2	3.4	19.4	0.8	7.4	-0.7	.	.	.
COc1ccc(-c2ccc3c(c2)C2CC3CCN2Cc2ccc(OC(F)(F)F)cc2)cc1 (centres undefined)	.	1.7	.	0.3	-2.4	.	.	.	.
COc1ccc(NS(=O)(=O)NC(=O)c2cn(C)c3ccccc23)cc1	-0.3	-9.4	23.5	3.5	8.2	-2.1	.	.	.
COc1nc(Nc2nc3ccccc3c(=O)[nH]2)nc2ccc(C)cc12	-0.5	42.9*	-12.1	275.2*	-7.6	-2.5	15.6	-6.1	4.6
N#C/C(=C(/O)COC(=O)CSc1ccc2ccccc2c1)c1nc2ccccc2[nH]1	0.0	43.4*	7.0	14.8	-56.0	15.3	30.9	-48.0	24.7
Cc1cc(Cl)ccc1Oc1ccccc1C(=O)CC#N	1.8	56.2*	-16.5	-3.1	-11.3	4.3	28.4	22.2	25.1
COc1ccc2c(N)c(C(=O)NN)[nH]c2c1	-1.7	11.1	32.2	0.0	2.1	6.8	.	.	.
Cc1ccc2sc(NNC(=O)c3cc(=O)c4ccccc4o3)nc2c1C	-0.8	48.2*	35.7	13.3	-27.9	12.4	20.4	11.9	-13.5
COc1cc(C2/C(=C(\O)c3ccc4c(c3)OCCO4)C(=O)C(=O)N2c2nnc(C)s2)cc(OC)c1OC (centres undefined)	-1.7	-2.6	11.9	1.8	12.2	-1.0	.	.	.
Cc1cc(C)nc(NC(C)(C)C(=O)O)n1	-1.7	71.3*	24.0	46.7*	1.0	-2.1	-8.9	2.6	-4.9
CCOC(=O)c1c(NC(=O)c2ccc(Br)o2)sc(C)c1CC	4.8	0.3	-36.1	2.1	2.7	1.2	.	.	.
SMILES	CTSL1 counter	Rpn11 block	PHOSPHO1 inh	HNF4A DNA FP	NRP1-CendR mod	TPT1 inh	Rpn11 confirm	MMP-2 inh	Thrombin FP
Cc1ccn2c(NC3CCCCC3)c(-c3cccc(SC4CCCCC4)c3)nc2c1	.	19.5	.	10.9	-43.9	.	.	.	.
Cn1c(=O)n(C)c2cc([N+](=O)[O-])c(N3CCN(C(=O)c4ccc(Cl)cc4)CC3)cc21	-3.7	-8.6	8.5	0.7	7.3	2.6	.	.	.
O=C1NC(=Nc2ccc3ccccc3c2)S/C1=C/c1ccco1	3.6	39.8*	-93.5	11.3	-82.4	18.7	24.8	-20.9	15.8
Cc1ccc(Cc2c(-c3cccc(Br)c3)nc3ccc(Cl)cn23)cc1	.	41.8*	.	11.6	-21.4	.	14.8	23.6	-0.7
CSc1cccc(-n2ccc(=O)c(C)c2C)c1	-1.1	-6.3	38.1	-3.5	-2.6	-1.0	.	.	.
FC(F)(F)c1ccccc1Cc1c(-c2cccc(Br)c2)nc2c3ccccc3ccn12	.	41.8*	.	16.0	-5.2	.	9.8	-1.8	11.3
Cc1csc(SCC(=O)NC(=O)NCc2ccccc2)n1	1.2	182.9*	24.2	-1.0	-0.6	-2.3	-10.5	14.7	5.5
CCN1C(=O)[C@H]2[C@@H](c3ccc(-c4cccc(Cl)c4)c(OC)c3)N3CCC[C@@]3(C(=O)OC)[C@H]2C1=O	.	10.5	.	6.6	-7.0	.	.	.	.
CC(C)c1ccc(N2C(=O)CC(Sc3nc4ccccc4o3)C2=O)cc1 (centres undefined)	0.5	4.7	-17.6	5.2	-3.9	-1.4	.	.	.
O=C(NCc1ccc(F)cc1)C1CCN(S(=O)(=O)c2ccc(Cl)cc2)CC1	4.2	-0.4	24.0	0.2	8.7	2.4	.	.	.
CN(CC(=O)Nc1ccc(F)c(F)c1F)C(=O)CCc1nc2sc3c(c2c(=O)[nH]1)CCCC3	0.0	45.4*	.	5.6	-55.8	7.6	59.5*	-9.1	34.5
FC(F)(F)c1ccc2c(c1)n(Cc1ccccc1)c1[n+]2CCCCC1	0.7	54.0*	5.4	10.7	-33.0	9.1	-11.5	3.2	-20.6
CCCSc1nnc(CN2CCOCC2)n1C	0.2	121.7*	2.9	-6.4	-10.3	0.3	-12.3	-48.9	-17.7
O=C(NC(=S)NNC(=O)c1cccs1)c1ccccc1	1.4	0.2	-117.2	-0.4	10.6	0.5	.	.	.
CCOc1ccc2nc(SCC(=O)N3c4ccccc4Sc4ccccc43)c(C#N)cc2c1	-2.9	59.3*	-16.4	3.0	-20.0	23.1	8.6	-28.5	-2.1
